In the supplement of paper PMC11732987, “Enantioselective OTUD7B fragment discovery through chemoproteomics screening and high-throughput optimisation” (Communications Chemistry, 2025):

Key:
Assay in all cases: log2 ratio of Biotin-Ahx-Ub-VS probe labelling (fragment/DMSO); higher = less target engagement (more negative = stronger competition), active = hit call of the paper (q ≤ 0.05, log2 ratio ≤ -1)
Conditions in all cases: compound concentration: 200 uM; treatment time: 3 h
USP34 = USP34 (UniProt Q70CQ2)
Outline: (§1)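 The table lists average log2 ratios of fragment over vehicle, from an unpaired t-test on global-median-normalised Spectronaut label-free quantities. Proteins with ≥2 unique peptides were used. Samples were HEK293T lysate (495 µg) treated in triplicate with fragment at 200 µM or vehicle for 3 h, then with Biotin-Ahx-Ub-VS (0.5 µM final) for 1 h, with labelled DUBs NeutrAvidin-enriched and run by diaPASEF LC-MS/MS.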

USP36 = target: T1, USP36 (UniProt Q9P275)
T1 sequence (whole entry): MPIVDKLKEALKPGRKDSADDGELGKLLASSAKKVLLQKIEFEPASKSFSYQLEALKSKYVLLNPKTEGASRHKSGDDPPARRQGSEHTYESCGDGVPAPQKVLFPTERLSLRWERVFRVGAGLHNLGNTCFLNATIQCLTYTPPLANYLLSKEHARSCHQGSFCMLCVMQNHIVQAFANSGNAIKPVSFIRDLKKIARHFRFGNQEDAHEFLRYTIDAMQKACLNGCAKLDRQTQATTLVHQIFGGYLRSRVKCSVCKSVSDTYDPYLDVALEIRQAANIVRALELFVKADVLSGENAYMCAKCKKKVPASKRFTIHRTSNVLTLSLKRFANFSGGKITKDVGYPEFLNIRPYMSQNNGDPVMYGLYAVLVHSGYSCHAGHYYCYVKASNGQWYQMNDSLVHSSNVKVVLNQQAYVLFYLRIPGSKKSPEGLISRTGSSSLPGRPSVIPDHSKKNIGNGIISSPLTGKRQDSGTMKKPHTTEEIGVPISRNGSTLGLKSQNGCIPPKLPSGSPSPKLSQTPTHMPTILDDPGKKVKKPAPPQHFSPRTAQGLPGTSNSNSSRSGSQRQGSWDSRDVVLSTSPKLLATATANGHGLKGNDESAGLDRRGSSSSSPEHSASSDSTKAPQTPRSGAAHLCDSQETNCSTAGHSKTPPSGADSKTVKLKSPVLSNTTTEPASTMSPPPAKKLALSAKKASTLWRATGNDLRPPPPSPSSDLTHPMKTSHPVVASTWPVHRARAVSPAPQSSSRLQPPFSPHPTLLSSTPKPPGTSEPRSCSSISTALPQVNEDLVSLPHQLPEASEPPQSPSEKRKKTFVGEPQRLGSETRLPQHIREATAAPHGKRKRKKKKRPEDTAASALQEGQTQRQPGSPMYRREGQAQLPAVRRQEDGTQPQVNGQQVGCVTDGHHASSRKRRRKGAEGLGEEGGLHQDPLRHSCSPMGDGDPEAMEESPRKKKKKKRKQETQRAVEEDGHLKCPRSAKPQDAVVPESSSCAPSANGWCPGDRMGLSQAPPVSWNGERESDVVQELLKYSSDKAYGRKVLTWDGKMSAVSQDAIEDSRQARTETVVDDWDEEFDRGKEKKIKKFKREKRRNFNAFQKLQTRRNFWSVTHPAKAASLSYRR
Outline: as §1

USP38 = target: T2, USP38 (UniProt Q8NB14)
T2 sequence (whole entry): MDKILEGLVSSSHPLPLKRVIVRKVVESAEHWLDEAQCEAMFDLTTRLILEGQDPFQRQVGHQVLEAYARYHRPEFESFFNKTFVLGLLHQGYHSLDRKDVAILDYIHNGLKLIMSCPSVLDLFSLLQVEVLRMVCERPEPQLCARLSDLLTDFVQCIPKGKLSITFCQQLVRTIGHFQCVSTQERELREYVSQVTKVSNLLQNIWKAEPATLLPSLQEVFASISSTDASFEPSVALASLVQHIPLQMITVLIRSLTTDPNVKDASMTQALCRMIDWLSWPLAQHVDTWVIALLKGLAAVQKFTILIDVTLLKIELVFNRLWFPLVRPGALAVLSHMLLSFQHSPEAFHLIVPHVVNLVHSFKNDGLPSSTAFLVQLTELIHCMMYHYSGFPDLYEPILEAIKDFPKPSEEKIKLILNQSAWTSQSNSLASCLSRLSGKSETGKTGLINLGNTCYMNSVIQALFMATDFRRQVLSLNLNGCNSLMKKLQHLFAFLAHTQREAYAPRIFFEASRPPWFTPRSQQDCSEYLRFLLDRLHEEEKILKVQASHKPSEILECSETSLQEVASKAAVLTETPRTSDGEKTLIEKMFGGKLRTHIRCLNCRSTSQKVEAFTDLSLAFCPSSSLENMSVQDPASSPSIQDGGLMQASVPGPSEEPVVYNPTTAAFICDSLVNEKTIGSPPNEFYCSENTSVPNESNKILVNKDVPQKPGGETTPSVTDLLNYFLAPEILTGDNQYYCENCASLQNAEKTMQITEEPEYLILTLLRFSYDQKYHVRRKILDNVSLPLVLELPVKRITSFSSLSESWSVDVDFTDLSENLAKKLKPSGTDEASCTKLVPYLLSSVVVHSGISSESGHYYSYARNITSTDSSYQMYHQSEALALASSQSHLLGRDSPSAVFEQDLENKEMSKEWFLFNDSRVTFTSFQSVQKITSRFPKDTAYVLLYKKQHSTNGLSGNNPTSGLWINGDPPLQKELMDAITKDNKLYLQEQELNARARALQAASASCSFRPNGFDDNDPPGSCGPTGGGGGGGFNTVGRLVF
Outline: as §1

USP39 = target: T3, USP39 (UniProt Q53GS9)
T3 sequence (whole entry): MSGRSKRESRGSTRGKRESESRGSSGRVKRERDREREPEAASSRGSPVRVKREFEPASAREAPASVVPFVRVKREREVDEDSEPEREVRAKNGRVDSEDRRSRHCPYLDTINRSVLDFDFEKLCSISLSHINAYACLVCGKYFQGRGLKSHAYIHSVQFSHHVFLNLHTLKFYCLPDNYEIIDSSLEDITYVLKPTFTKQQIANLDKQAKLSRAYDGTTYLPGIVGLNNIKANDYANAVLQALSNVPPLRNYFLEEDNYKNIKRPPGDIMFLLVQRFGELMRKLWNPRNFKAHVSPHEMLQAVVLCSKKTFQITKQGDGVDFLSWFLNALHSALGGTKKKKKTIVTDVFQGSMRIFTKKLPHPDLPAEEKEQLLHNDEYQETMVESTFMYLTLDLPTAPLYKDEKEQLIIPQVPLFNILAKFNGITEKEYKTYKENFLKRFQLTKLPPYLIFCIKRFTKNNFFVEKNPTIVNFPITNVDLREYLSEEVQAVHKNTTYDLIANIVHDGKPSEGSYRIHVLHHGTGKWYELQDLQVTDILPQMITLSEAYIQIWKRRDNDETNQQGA
Outline: as §1

USP4 = target: T4, USP4 (UniProt Q13107)
T4 sequence (whole entry): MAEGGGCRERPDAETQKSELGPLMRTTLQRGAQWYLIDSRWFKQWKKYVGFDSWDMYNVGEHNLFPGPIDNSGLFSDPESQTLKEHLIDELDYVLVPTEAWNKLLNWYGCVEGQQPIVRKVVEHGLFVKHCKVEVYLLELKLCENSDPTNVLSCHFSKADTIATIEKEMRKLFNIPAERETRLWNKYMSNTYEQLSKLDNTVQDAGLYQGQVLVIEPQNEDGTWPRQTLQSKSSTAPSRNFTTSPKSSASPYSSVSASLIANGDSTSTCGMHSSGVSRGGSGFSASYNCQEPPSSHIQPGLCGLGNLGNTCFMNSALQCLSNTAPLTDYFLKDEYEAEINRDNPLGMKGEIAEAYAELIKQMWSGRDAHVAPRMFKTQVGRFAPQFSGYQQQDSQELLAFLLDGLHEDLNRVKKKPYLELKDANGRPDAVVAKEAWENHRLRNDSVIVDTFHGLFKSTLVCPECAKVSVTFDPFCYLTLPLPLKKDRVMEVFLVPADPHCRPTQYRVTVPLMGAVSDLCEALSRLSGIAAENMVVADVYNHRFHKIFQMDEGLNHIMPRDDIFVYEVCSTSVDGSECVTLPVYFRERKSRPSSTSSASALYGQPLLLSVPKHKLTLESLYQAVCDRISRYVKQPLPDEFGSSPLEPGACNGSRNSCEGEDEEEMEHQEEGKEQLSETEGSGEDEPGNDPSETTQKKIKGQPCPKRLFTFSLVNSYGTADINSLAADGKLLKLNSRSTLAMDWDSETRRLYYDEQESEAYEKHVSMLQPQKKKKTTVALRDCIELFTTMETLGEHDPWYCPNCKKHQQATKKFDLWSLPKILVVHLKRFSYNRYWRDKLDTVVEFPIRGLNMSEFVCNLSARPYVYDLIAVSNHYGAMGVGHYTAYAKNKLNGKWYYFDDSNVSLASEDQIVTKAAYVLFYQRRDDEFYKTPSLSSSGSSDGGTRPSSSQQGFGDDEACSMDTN
Outline: as §1

Measured: log2 ratio of Biotin-Ahx-Ub-VS probe labelling

Sequence of USP34 (Q70CQ2 whole entry, the tested form may be a part): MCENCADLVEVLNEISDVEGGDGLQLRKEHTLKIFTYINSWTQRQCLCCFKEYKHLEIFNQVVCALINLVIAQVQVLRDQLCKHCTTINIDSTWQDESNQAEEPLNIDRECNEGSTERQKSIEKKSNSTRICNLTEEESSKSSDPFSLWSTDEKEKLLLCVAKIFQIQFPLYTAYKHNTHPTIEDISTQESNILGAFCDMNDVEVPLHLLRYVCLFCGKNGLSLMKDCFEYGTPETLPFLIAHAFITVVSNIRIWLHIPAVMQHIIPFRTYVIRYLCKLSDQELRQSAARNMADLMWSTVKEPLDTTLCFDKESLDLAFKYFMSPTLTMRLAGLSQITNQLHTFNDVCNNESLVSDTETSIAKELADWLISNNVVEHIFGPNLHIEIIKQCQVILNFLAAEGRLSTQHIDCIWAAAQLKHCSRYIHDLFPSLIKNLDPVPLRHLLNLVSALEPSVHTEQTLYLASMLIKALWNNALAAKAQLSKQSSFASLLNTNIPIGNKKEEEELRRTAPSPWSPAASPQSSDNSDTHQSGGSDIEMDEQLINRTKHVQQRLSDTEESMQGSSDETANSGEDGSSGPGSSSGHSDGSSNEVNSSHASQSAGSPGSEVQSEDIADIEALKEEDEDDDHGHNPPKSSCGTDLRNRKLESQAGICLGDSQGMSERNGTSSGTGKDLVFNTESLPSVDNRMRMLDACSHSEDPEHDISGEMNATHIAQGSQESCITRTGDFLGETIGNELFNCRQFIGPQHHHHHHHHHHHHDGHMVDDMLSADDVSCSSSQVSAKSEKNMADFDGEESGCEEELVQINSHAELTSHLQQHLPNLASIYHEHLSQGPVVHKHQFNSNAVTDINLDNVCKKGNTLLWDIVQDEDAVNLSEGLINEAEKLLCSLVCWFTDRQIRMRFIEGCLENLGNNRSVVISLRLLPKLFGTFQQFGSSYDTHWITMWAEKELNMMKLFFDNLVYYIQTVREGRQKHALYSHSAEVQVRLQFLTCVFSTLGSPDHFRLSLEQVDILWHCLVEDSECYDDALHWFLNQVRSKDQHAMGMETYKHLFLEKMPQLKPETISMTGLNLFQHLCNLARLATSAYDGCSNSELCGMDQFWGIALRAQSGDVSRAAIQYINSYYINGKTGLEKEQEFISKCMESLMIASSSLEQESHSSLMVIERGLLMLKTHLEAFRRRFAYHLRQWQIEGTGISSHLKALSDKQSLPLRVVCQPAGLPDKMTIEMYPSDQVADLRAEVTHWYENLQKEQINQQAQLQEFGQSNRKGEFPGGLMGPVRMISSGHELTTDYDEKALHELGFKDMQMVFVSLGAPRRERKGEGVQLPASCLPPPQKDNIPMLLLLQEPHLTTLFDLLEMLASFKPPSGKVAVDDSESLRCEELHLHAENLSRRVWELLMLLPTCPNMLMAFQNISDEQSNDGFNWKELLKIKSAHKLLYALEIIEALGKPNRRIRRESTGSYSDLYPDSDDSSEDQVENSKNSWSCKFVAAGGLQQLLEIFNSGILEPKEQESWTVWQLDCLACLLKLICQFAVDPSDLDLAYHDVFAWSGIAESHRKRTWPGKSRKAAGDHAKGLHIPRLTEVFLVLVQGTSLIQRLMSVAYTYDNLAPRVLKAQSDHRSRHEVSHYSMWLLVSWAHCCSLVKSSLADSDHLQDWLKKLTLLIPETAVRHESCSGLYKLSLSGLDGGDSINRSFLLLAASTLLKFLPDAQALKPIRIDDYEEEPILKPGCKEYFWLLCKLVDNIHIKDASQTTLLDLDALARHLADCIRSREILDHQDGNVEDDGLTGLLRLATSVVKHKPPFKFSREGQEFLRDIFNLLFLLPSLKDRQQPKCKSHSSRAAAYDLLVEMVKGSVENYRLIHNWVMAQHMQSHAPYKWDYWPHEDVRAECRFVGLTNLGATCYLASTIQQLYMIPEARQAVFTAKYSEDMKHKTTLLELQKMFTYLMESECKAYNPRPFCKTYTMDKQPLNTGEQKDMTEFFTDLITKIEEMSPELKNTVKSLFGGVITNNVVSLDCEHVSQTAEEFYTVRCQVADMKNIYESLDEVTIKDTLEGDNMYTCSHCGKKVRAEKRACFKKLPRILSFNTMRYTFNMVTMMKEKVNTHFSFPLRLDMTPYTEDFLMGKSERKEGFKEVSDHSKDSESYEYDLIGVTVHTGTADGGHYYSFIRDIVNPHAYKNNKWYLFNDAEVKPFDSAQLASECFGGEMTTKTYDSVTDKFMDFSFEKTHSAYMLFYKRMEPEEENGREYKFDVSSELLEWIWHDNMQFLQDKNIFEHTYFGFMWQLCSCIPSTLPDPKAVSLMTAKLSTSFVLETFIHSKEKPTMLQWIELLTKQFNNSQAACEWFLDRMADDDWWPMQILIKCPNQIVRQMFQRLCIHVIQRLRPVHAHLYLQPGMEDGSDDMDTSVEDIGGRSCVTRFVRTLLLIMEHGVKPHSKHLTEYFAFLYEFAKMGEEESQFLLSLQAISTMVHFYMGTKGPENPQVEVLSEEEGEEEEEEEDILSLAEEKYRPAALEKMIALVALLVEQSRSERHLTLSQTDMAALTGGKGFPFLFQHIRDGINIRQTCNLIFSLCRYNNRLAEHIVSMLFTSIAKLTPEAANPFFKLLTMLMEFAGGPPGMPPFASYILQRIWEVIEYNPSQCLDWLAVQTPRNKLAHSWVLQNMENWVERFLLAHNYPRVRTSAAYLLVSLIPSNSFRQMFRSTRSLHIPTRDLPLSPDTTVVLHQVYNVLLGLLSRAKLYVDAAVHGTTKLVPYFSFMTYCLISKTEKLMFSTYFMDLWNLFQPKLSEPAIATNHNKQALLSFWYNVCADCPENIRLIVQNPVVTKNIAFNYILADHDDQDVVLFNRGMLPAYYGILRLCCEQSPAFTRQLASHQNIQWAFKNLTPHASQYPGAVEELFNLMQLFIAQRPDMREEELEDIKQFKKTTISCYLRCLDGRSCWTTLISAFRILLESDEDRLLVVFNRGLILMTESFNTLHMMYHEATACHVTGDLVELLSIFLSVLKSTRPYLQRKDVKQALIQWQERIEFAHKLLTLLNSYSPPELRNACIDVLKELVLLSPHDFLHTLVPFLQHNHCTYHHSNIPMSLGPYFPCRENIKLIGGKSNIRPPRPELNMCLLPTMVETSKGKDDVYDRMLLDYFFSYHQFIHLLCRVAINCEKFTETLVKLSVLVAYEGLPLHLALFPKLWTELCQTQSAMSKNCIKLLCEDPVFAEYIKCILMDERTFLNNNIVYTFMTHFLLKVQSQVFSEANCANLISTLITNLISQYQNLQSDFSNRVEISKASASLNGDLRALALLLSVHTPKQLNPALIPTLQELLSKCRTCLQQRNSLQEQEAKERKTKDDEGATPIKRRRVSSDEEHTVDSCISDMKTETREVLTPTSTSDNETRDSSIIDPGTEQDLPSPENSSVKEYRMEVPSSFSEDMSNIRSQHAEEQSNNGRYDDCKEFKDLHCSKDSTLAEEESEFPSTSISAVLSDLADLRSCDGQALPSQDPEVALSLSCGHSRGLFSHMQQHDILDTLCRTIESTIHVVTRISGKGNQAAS

Cc1cc(NC(=O)CCl)n(-c2ccccc2)n1
inactive: USP34 -0.374 | USP36 -0.0233 | USP38 -0.067 | USP39 -0.12 | USP4 0.0467
